Compounds with a hit are over-represented: about 1.9% of the library has one in this group of screens.
EP2 modulator = modulators of human EP2 prostaglandin E2 receptor. EP2-expressing cells, cAMP HTRF FRET, PGE2 co-stimulation. P43116. actives 0.83% (n = 260,000). induction, % at 25 µM;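 active = compounds whose cAMP rise, as percent of the full-agonist control response, exceeds 60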;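 also: rat C6 glioma line stably carrying human EP2 under a CMV promoter; the protocol text gives 20 µM as final concentration; 100% = response of wells given 1 µM PGE2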
Target sequence (P43116 whole entry, looked up): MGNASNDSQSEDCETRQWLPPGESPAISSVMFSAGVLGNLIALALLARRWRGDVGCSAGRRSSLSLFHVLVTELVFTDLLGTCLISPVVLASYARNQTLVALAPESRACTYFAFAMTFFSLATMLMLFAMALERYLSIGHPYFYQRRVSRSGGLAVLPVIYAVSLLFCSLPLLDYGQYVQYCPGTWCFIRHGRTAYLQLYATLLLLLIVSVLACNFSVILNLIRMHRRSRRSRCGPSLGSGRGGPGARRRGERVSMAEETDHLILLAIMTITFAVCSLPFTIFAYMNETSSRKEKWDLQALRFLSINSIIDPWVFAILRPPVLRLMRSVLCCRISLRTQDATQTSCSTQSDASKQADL
S1P4 antag = antagonists of human S1P4 receptor; inhibition, % at 4.98 µM; actives 0.26% (n = 220,000); O95977; AID 1510; S1P4-expressing cells, antagonist mode, reporter read-out; in the data active = inhibition above about 29%;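 also: 0% = wells stimulated with agonist and 100% = vehicle wells without agonist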
S1P4 ag = human S1P4 receptor agonism. O95977. S1P4-expressing cell line, agonist reporter assay. activation, % at 4.98 µM. actives 0.35% (n = 220,000). AID 1509; in the data active = activation above about 11%;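 also: 0% = DMSO vehicle and 100% = reference agonist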
S1P3 antag = antagonists of human S1P3 receptor | Q99500 | CHO S1P3 NFAT-BLA reporter, FRET fluorescence, antagonist mode | inhibition, % at 4.98 µM | actives 0.27% (n = 170,000);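 active = inhibition above the plate cutoff, the mean inhibition of test wells on that plate plus 3 SD, cut at about 28% in these data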;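 also: cells challenged with S1P at its EC80 of 0.8 µM; blue over green emission ratio from cleaved BLA substrate after 4 h stimulation; 0% = S1P-stimulated wells and 100% = unstimulated DMSO-only wells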
EP2 antag = blocks the human prostaglandin E2 receptor EP2. P43116. actives 0.52% (n = 260,000). AID 1422. inhibition, % at 25 µM. C6 glioma cells expressing human EP2, cAMP TR-FRET; cells stimulated with saturating PGE2;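 active = percent inhibition above 40 after rounding to a whole number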;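 also: rat C6 glioma host cells with rolipram phosphodiesterase inhibitor present; the protocol text gives 20 µM as final concentration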
Pf gamet viab = inhibitors of late stage P. falciparum gametocyte viability | P. falciparum stage V gametocytes, ATP luminescence, 24 h | inhibition, % at 10.9 µM | actives 0.065% (n = 150,000) | AID 743093;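 active = inhibition above the mean plus 3 SD of compounds within the control limits, set per campaign, cut at about 38% in these data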;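 also: 0% = DMSO wells and 100% = medium only without gametocytes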
An asterisk follows results filed as active; · = no result given; + = active, no number; ! = not active in a repeat.

SMILES	EP2 modulator	S1P4 antag	S1P4 ag	S1P3 antag	EP2 antag	Pf gamet viab
CCOCCCNCC(O)c1ccccc1 (stereo not drawn)	5	-21	3	-1	5	-1
NC(=O)c1c(NC(=O)c2cc3ccccc3o2)sc2c1CCC2	-11	7	0	22	42*	-27
CCC1(C)Cc2ccccc2-c2nc3n(c(=O)c21)CC(C(=O)O)S3 (stereo not drawn)	3	-11	1	-38	16	-11
O=c1n(CCN2CCCCC2)c2cccnc2n1Cc1cccs1	-2	·	·	·	·	·
COc1ccc2nc(NC(=O)c3cccc(-c4cc5ccccc5oc4=O)c3)sc2c1	8	3	2	-18	13	49*
O=C(N/N=C/c1ccccc1)c1cc(-c2ccc3c(c2)OCO3)n[nH]1	-43	-6	-1	-19	10	-2
CCOC(=O)C1CCN(C(=O)c2cccc(Cl)c2)CC1	9	-3	1	7	6	·
O=[N+]([O-])c1cc2oc3c(c2c(C=NCc2ccccc2)c1O)CCCC3	22	-20	0	9	48*	14
CCCCN(C(=O)c1cccc2c(=O)c(C)c(-c3ccccc3)oc12)c1ccccc1	64*	-20	2	-7	-1	-16
COc1ccc(CNc2c(-c3ccc(O)cc3O)nc3cnccn23)cc1	-46	·	·	·	8	·
Cc1cc2ccccc2nc1SCC(=O)NC(C)(C)C	87*	·	·	·	7	·
CC1(C)CC(=O)C2=C(C1)OC1=C(C(=O)CC(C)(C)C1)C2c1ccc(O)c([N+](=O)[O-])c1	29	-8	-2	-4	8	15
CC(C)(C)NCC(O)c1ccc(O)c(CO)c1 (stereo not drawn)	78*!	·	·	·	14	·
Nc1ccc(N2CCCC2)cc1	-94	·	·	·	68*	·
Nc1nnc(CCS(=O)(=O)c2cc(Cl)ccc2Cl)s1	-17	-16	1	77*	15	·
CC(=O)c1sc(-c2ccccc2)cc1NS(=O)(=O)c1ccccc1	-21	1	0	-11	81*	-2
Cc1cc(SCC(=O)Nc2ncc(Cl)cc2Cl)nc2ccccc12	46	-12	1	4	11	·
COc1ccc(C[C@H](C)NC[C@@H](O)c2ccc(O)c(NC=O)c2)cc1	·	·	·	·	11	·
CCC(c1nnnn1C1CCCC1)N(Cc1ccccc1)Cc1cc2cccc(C)c2[nH]c1=O (stereo not drawn)	64*	·	·	·	25	·
CCc1ccc(-c2csc(NC(=O)C3CCCO3)c2C(=O)OC(C)C)cc1 (stereo not drawn)	57	8	1	·	6	·
COc1ccc(N(C(=O)Cc2cccs2)C(C(=O)NC2CCCC2)c2ccccc2F)cc1 (stereo not drawn)	43	·	·	·	7	·
CCN(CC)C(=O)c1cc(Cl)ccc1NC(=O)c1ccco1	-23	-4	1	-2	9	-4
O=C(O)C[C@H](NC(=O)CP(=O)(O)O)C(=O)O.[NH-][C@@H]1CCCC[C@H]1[NH-].[Pt]	9	·	·	·	40*	·
Cn1c(=O)c2[nH]c(CCCCc3nc4ccccc4[nH]3)nc2n(C)c1=O	-1	·	·	·	41*	·
CCc1ccc(NC(=O)CN2CCC(c3nc4ccc(Cl)cc4[nH]3)CC2)cc1	-34	·	·	·	4	·
SMILES	EP2 modulator	S1P4 antag	S1P4 ag	S1P3 antag	EP2 antag	Pf gamet viab
COC(=O)c1c(NC(=O)Cc2ccc(Cl)cc2)sc(C(=O)N2CCOCC2)c1C	4	·	·	·	5	·
COc1ccc(OC)c(CCNC(=O)Cn2sc3nc(C)cc(C)c3c2=O)c1	-54	-10	1	-7	112*	·
COc1ccc(-n2c(C)nnc2SCC(=O)Nc2ccc(C)c(Cl)c2)cc1	2	·	·	·	13	·
O=C(NCc1cccnc1)/C(=C/c1ccc(-c2cccc(C(F)(F)F)c2)o1)NC(=O)c1ccccc1	38	-2	2	·	·	-6
CCn1c2ccccc2n2c(=O)n(CC(=O)NC34CC5CC(CC(C5)C3)C4)nc12	-31	·	·	·	5	·
O=C(NCc1c(Cl)cccc1Oc1ccccc1)c1ccccc1	63*	-1	-1	8	10	-14
CN(C)c1ccc2nc3ccc(=[N+](C)C)cc-3sc2c1	-223	-10	0	-12	+	18
N#Cc1cc2cc3c(cc2nc1SCC(=O)N1CC(=O)Nc2ccccc21)OCCO3	-19	·	·	·	12	·
O=C1C2CCCN2C(c2ccc(F)cc2)N1c1cccc(Cl)c1 (stereo not drawn)	21	2	-1	-32	7	·

Source: PubChem BioAssay (several laboratories)
